Reference: PubChem BioAssay (EPA / NIEHS)
Records with an inconclusive call do not appear. Active and inactive are the calls of the source. Rule for the calls, unless noted: active = hit-call score of the fitted dose curve at least 0.9, where 1 is the maximum; inactive = score below 0.9.

What was measured:
[1] = ATG_NFI_CIS: Attagene CIS-FACTORIAL HepG2 Assay for human Nuclear Factor I (NFI) (AID 2282989); conditions: HepG2 cis-regulatory reporter, NFI response element transcription; actives raise or lower the signal
How it was run: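 Transient MRTU transfection of HepG2 → 24 h chemical dosing → total RNA, oligo(dT) RT → PCR, 6-FAM primer extension, HpaI cut → capillary electrophoresis. Endpoint fitted bidirectionally relative to DMSO.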

[2] = target: Myc proto-oncogene protein (Homo sapiens) (UniProt P01106); assay: ATG_Myc_CIS: Attagene CIS-FACTORIAL HepG2 Assay for human Myelocytomatosis (Myc) Proto-Oncogene Transcription Factor (AID 2282990); conditions: HepG2, Attagene cis-reporter transcription factor activity; actives raise or lower the signal
How it was run: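 Cells of the HepG2 human liver line bear multiple cis-driven reporter transcription units. Reporter mRNA after 24 h exposure is reverse-transcribed, amplified, labelled and resolved by capillary electrophoresis, with gain- or loss-of-signal fitting relative to DMSO.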

[3] = ATG_NF_kB_CIS: Attagene CIS-FACTORIAL HepG2 Assay for human Nuclear Factor Kappa B (NF-kB) (AID 2282991); conditions: HepG2 Attagene cis-factorial NF-kB reporter mRNA; actives raise or lower the signal
How it was run: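 HepG2 cells transiently transfected with multiplexed cis-element reporter units measuring endogenous transcription factor activity; reporter mRNA read 24 h after dosing by RT-PCR, fluorescent labelling, HpaI digestion and capillary electrophoresis. Bidirectional fit against DMSO baseline.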

[4] = ATG_NRF2_ARE_CIS: Attagene CIS-FACTORIAL HepG2 Assay for human Nuclear Factor Erythroid 2 Related Factor 2 (NFR2) response to Antioxidant Response Elements (ARE) (AID 2282992); conditions: HepG2 Attagene ARE/NRF2 reporter, transcription factor activity; actives raise or lower the signal;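 for AC50: reporter mRNA level measured by RT-PCR and capillary electrophoresis fluorescence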
How it was run: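 Endogenous transcription factor activity in human liver HepG2 cells is tracked via a cis-element-driven reporter within a multiplexed set. mRNA induction is read by RT-PCR and capillary electrophoresis after 24 h, with DMSO as baseline.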

[5] = ATG_Oct_MLP_CIS: Attagene CIS-FACTORIAL HepG2 Assay for human Octamer-Binding Transcription Factor (Oct) (AID 2282993); conditions: HepG2 Attagene cis-factorial Oct reporter, mRNA; actives raise or lower the signal
How it was run: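 Transient MRTU transfection of HepG2 → 24 h compound treatment → RNA isolation, reverse transcription, PCR → 6-FAM primer extension, HpaI digest → capillary electrophoresis. Activity fitted both directions against DMSO.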

[6] = target: human Peroxisome Proliferator-activated Receptor delta (PPARd), PPARD (gene 5467) (UniProt Q03181); assay: ATG_PPARd_TRANS: Attagene TRANS-FACTORIAL HepG2 Assay for human Peroxisome Proliferator-activated Receptor delta (PPARd) (AID 2283002; active = hit-call score of the fitted dose curve at least 0.9, where 1 is the maximum)
How it was run: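 Cell-based TRANS reporter: HepG2, transient MRTU transfection, 24 h exposure. Readout = reporter mRNA (RT-PCR/CE, 6-FAM). Gain-of-signal fit vs DMSO control.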

[7] = target: human Retinoic Acid Receptor beta (RARb), RARB (gene 5915) (UniProt P10826); assay: ATG_RARb_TRANS: Attagene TRANS-FACTORIAL HepG2 Assay for human Retinoic Acid Receptor beta (AID 2283004; active = hit-call score of the fitted dose curve at least 0.9, where 1 is the maximum)
How it was run: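 Fluorescent capillary-electrophoresis detection of GAL4-UAS reporter mRNA defines the endpoint, with induction over DMSO-treated wells scored as activity. Transiently transfected human hepatoma HepG2 cells expressing exogenous NR–Gal4 proteins are exposed to test chemicals for 24 h.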

[8] = target: Nuclear receptor subfamily 1 group I member 2 (Homo sapiens) (UniProt O75469); assay: ATG_PXR_TRANS: Attagene TRANS-FACTORIAL HepG2 Assay for human Pregnane X Receptor (PXR) (AID 2283008; active = hit-call score of the fitted dose curve at least 0.9, where 1 is the maximum)
How it was run: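 HepG2 transfected (FuGene 6) with GAL4-UAS reporter units + PXR-Gal4 chimera; dosed 24 h. Total RNA → oligo(dT) RT → PCR → 6-FAM primer extension → HpaI cut → CE. Gain-of-signal vs DMSO.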

[9] = target: human Retinoic Acid Receptor gamma (RARg), RARG (gene 5916) (UniProt P13631); assay: ATG_RARg_TRANS: Attagene TRANS-FACTORIAL HepG2 Assay for human Retinoic Acid Receptor gamma (RARg) (AID 2283009; active = hit-call score of the fitted dose curve at least 0.9, where 1 is the maximum)
How it was run: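 Readout: reporter transcript levels via RT-PCR, 6-FAM primer-extension labelling, HpaI digestion and capillary electrophoresis. Cells: HepG2 carrying transfected RARg-GAL4 chimera plus UAS reporter set. Dosing 24 h; DMSO negative control.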

[10] = target: Peroxisome proliferator-activated receptor gamma (Homo sapiens) (UniProt P37231); assay: ATG_PPARg_TRANS: Attagene TRANS-FACTORIAL HepG2 Assay for human Peroxisome Proliferator-activated Receptor-gamma (PPARg) (AID 2283007; active = hit-call score of the fitted dose curve at least 0.9, where 1 is the maximum)
How it was run: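 HepG2 cells transiently transfected with multiplexed GAL4-UAS reporter units and exogenous chimeric NR-Gal4 proteins; reporter mRNA quantified after 24 h compound exposure by RT-PCR, fluorescent labelling, HpaI digestion and capillary electrophoresis; gain-of-signal fitted versus DMSO baseline.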

[11] = target: Cellular tumor antigen p53 (Homo sapiens) (UniProt P04637); assay: ATG_p53_CIS: Attagene CIS-FACTORIAL HepG2 Assay for human p53 Transcription Factor (AID 2282994); conditions: HepG2 p53 cis-element reporter, Attagene mRNA; actives raise or lower the signal
How it was run: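 Steps: transfect HepG2 with multiplexed cis reporter constructs; dose chemicals 24 h; extract RNA, reverse-transcribe, PCR-amplify reporter sequences; FAM-label, HpaI-digest, resolve fragments by CE. Activity fitted both directions relative to DMSO.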

[12] = target: human RAR-related Orphan Receptor beta (RORb), RORB (gene 6096) (UniProt Q92753); assay: ATG_RORb_TRANS: Attagene TRANS-FACTORIAL HepG2 Assay for human RAR-related Orphan Receptor beta (RORb) (AID 2283010; active = hit-call score of the fitted dose curve at least 0.9, where 1 is the maximum)
How it was run: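 HepG2, transient MRTU transfection (GAL4-UAS reporters, exogenous NR-Gal4 chimeras); 24 h compound exposure; total RNA → RT-PCR → 6-FAM primer extension → HpaI digest → CE fluorescence. Positive direction vs DMSO baseline.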

[13] = target: human Peroxisome Proliferator-activated Receptor alpha (PPARa), PPARA (gene 5465) (UniProt Q07869); assay: ATG_PPARa_TRANS: Attagene TRANS-FACTORIAL HepG2 Assay for human Peroxisome Proliferator-activated Receptor alpha (PPARa) (AID 2283001; active = hit-call score of the fitted dose curve at least 0.9, where 1 is the maximum;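 for AC50: potency for gain of reporter signal over DMSO so agonist or activator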)
How it was run: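 Transfected HepG2 cells treated with test chemical for 24 h. RNA isolated, reverse-transcribed with oligo(dT), PCR-amplified, FAM-labelled and HpaI-digested. Fragments sized by capillary electrophoresis; gain-of-signal fit relative to DMSO.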

[14] = target: Retinoic acid receptor alpha (Homo sapiens) (UniProt P10276); assay: ATG_RARa_TRANS: Attagene TRANS-FACTORIAL HepG2 Assay for human Retinoic Acid Receptor alpha (RARa) (AID 2283005; active = hit-call score of the fitted dose curve at least 0.9, where 1 is the maximum)
How it was run: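 Reporter transcripts, measured by RT-PCR with fluorescent labeling and capillary electrophoresis after 24 h dosing, reflect activity of an exogenous human RARa–GAL4 fusion in transiently transfected HepG2. Fitted for increase relative to DMSO.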

Chain of human Peroxisome Proliferator-activated Receptor delta (PPARd), PPARD (gene 5467) (Q03181 whole entry, looked up): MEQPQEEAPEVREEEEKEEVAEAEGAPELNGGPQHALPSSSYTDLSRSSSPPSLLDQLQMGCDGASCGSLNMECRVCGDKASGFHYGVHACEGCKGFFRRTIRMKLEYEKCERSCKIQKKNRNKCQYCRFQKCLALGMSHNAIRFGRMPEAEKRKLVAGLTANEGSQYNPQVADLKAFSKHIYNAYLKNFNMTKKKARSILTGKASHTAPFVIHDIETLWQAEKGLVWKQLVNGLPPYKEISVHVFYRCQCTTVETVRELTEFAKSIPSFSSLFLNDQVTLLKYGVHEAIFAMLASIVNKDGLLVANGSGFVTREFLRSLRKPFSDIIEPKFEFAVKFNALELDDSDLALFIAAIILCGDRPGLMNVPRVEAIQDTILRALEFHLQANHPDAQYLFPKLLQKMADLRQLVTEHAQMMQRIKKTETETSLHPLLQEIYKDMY
Chain of Peroxisome proliferator-activated receptor gamma (Homo sapiens) (P37231 whole entry, looked up, the tested form may be a part): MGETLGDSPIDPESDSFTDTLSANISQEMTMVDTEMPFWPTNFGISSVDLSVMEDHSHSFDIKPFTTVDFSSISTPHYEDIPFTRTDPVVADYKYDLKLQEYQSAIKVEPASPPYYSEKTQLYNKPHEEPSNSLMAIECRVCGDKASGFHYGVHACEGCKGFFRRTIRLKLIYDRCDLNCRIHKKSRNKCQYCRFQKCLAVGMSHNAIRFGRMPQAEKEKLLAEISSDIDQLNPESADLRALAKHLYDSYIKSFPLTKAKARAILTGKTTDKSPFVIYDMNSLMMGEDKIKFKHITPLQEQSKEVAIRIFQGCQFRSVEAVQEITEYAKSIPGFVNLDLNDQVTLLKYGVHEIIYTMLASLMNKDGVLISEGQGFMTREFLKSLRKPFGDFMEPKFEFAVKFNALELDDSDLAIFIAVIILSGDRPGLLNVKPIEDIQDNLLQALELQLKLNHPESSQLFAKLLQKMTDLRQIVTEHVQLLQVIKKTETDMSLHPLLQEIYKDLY
Chain of human Retinoic Acid Receptor beta (RARb), RARB (gene 5915) (P10826 whole entry, looked up, the tested form may be a part): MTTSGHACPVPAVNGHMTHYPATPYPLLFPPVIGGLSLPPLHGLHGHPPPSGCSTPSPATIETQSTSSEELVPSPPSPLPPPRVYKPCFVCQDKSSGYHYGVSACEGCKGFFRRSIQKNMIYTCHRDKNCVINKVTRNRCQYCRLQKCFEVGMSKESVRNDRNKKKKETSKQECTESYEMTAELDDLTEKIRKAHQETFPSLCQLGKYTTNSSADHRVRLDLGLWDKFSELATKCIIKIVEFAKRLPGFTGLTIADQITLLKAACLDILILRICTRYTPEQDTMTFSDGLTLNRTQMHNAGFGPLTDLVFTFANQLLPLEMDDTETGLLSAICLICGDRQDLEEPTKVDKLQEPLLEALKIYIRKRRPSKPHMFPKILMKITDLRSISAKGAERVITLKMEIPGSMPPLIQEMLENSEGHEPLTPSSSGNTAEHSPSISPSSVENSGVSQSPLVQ
Chain of Retinoic acid receptor alpha (Homo sapiens) (P10276 whole entry, looked up, the tested form may be a part): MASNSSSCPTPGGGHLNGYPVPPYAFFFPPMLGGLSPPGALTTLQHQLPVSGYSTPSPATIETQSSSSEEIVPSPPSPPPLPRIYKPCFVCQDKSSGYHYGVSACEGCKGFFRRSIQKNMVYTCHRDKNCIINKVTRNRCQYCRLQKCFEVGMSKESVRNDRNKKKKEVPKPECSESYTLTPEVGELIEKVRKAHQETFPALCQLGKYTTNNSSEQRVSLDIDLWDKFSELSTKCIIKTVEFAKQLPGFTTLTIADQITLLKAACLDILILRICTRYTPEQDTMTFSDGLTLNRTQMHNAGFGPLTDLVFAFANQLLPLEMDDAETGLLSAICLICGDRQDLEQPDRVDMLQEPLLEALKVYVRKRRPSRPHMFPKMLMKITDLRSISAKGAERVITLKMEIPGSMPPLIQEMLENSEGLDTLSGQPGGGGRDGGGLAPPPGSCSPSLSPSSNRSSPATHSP
Chain of Nuclear receptor subfamily 1 group I member 2 (Homo sapiens) (O75469 whole entry, looked up, the tested form may be a part): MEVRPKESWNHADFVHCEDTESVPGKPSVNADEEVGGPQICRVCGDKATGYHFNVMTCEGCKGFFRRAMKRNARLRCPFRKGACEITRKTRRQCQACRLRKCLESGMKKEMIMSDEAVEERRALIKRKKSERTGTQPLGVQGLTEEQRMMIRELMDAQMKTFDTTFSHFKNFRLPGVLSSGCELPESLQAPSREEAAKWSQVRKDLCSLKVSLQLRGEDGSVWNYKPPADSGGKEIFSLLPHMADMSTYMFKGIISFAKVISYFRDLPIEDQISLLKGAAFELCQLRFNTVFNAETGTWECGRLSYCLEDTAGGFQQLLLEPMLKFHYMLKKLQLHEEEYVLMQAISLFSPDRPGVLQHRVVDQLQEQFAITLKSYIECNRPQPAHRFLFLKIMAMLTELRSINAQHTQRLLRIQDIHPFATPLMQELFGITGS
Chain of human Retinoic Acid Receptor gamma (RARg), RARG (gene 5916) (P13631 whole entry, looked up, the tested form may be a part): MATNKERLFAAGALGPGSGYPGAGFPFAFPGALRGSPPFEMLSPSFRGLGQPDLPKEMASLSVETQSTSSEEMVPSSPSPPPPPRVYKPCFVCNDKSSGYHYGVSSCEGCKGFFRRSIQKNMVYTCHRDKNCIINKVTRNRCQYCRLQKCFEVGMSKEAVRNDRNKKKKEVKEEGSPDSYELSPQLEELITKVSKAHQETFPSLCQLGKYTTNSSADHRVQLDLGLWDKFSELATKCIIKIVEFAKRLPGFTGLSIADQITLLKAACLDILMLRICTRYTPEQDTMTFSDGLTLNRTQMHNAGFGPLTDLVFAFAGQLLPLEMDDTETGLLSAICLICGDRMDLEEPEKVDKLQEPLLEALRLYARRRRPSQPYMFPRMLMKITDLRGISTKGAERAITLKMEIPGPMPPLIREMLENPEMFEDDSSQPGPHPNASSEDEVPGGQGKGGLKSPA
Chain of Myc proto-oncogene protein (Homo sapiens) (P01106 whole entry, looked up): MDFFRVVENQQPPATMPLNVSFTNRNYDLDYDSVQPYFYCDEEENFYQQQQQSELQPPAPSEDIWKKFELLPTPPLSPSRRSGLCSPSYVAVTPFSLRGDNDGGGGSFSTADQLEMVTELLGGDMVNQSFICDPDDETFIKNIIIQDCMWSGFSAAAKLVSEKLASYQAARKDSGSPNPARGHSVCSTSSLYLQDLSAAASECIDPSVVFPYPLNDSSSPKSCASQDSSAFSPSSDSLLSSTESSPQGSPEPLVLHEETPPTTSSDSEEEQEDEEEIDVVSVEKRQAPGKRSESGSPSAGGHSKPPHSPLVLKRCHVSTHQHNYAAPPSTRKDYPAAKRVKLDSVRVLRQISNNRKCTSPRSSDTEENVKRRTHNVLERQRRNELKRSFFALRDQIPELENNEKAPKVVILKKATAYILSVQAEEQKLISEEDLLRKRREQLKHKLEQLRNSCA
Chain of human Peroxisome Proliferator-activated Receptor alpha (PPARa), PPARA (gene 5465) (Q07869 whole entry, looked up, the tested form may be a part): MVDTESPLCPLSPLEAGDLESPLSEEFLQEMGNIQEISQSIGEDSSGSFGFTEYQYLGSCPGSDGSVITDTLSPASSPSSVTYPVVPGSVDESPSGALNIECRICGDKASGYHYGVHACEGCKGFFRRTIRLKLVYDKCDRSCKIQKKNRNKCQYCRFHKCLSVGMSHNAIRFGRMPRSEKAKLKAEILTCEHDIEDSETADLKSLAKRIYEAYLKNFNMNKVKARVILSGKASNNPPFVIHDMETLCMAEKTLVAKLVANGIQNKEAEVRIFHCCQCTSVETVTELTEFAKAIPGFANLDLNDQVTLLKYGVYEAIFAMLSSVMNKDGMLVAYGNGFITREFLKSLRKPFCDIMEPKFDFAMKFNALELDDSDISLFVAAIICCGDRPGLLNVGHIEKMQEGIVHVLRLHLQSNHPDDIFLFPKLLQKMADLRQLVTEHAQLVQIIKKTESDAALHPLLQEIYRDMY
Chain of Cellular tumor antigen p53 (Homo sapiens) (P04637 whole entry, looked up, the tested form may be a part): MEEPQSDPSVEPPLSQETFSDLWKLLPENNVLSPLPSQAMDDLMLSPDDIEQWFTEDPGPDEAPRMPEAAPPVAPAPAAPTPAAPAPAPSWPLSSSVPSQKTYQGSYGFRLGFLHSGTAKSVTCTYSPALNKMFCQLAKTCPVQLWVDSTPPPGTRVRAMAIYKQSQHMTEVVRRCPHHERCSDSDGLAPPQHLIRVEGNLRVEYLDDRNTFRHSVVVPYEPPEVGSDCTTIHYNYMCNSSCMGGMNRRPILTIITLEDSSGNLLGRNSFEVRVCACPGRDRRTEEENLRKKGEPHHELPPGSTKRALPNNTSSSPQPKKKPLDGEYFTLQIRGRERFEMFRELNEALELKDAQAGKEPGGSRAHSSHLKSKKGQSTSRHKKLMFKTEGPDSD
Chain of human RAR-related Orphan Receptor beta (RORb), RORB (gene 6096) (Q92753 whole entry, looked up, the tested form may be a part): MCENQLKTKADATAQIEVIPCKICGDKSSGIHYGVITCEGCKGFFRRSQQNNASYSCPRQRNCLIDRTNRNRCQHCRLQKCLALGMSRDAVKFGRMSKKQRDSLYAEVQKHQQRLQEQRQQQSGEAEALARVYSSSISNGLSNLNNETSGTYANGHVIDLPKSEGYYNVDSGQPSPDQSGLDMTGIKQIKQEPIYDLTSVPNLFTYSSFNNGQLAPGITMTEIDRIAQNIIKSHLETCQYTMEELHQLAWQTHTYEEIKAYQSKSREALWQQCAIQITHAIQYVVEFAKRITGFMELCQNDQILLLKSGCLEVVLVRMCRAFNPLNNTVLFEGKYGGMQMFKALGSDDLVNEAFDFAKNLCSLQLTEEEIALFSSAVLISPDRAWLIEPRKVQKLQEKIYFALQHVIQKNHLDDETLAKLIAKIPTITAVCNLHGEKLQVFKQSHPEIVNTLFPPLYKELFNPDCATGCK

Row | SMILES | outcome [1] | outcome [2] | outcome [3] | outcome [4] | outcome [5] | outcome [6] | outcome [7] | outcome [8] | outcome [9] | AC50 [4] | AC50 [10] | AC50 [8] | outcome [11] | outcome [12] | outcome [13] | outcome [14] | AC50 [13] | outcome [10]
1 | CCOC(=O)NNc1nncc2ccccc12 | inactive | inactive | inactive | inactive | inactive | inactive | inactive | inactive | inactive |  |  |  |  |  |  |  |  | 
2 | C=CC(C)(CCC=C(C)C)OC(=O)CC(C)C (configuration not stated) | inactive | inactive | inactive |  | inactive | inactive |  |  |  | 100 µM (active) | 58.2 µM (active) | 11.8 µM (active) |  |  |  |  |  | 
3 | OC1OCCOC1O (configuration not stated) | inactive | inactive | inactive | inactive | inactive |  | inactive | inactive |  |  |  |  | inactive | inactive |  |  |  | 
4 | CCC(C)OC(=O)c1ccc(O)cc1 (configuration not stated) | inactive | inactive | inactive |  | inactive | inactive |  |  | inactive | 100 µM (active) | 62.1 µM (active) | 14.8 µM (active) |  |  | inactive |  |  | 
5 | COC=O | inactive | inactive | inactive | inactive | inactive | inactive | inactive | inactive | inactive |  |  |  |  |  |  |  |  | 
6 | Cn1c(=O)[nH]c2ncn(C)c2c1=O | inactive | inactive | inactive | inactive | inactive |  |  | inactive | inactive |  |  |  | inactive |  |  | inactive |  | 
7 | Cc1cc(C)c(C(=O)O)c(C)c1 | inactive | inactive | inactive | inactive | inactive |  |  | inactive |  |  |  |  |  |  |  | inactive | 33.7 µM (active) | inactive
8 | Clc1nc2ccccc2s1 | inactive | inactive | inactive | inactive | inactive |  |  | inactive | inactive |  |  |  | inactive | inactive |  | inactive |  | inactive
9 | COCCCOCCCOC | inactive | inactive | inactive | inactive | inactive | inactive |  | inactive |  |  |  |  |  |  | inactive |  |  | 
10 | Cc1cccc(C(=O)O)c1 | inactive | inactive | inactive | inactive | inactive |  |  | inactive | inactive |  |  |  |  |  | inactive | inactive |  | inactive
